Compound activity from PubChem.
Sampled rows, rich in hits. Any-hit rate of the full collection: about 19%.
DT40 TDP1 CPT = growth inhibition of DT40 Tdp1-/-;hTDP1 cells with camptothecin (screen for TDP1 inhibitors); chicken DT40 Tdp1-/-;hTDP1 cells + 20 nM CPT, ATP luminescence, 48 h; Potency, µM (doses to about 46.2 µM), without a hit: at the highest dose activity change, negative = growth inhibition, usual class: inhibitors; 420,000 compounds, 12% hits; AID 686979; note: potency is the fitted concentration of half-maximal effect; % is set by controls: 0 for no effect and ±100 for the full control effect; nearly all actives have a fitted effect of over 55% in size
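Chicken DT40 Tdp1-/- cells complemented with human TDP1, 400 cells/well, exposed to compounds plus 20 nM camptothecin for at least 48 h at 37 C; viability read as ATP content by CellTiter-Glo luminescence.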
TDP1 cell noCPT = qHTS for Inhibitors of human tyrosyl-DNA phosphodiesterase 1 (TDP1): qHTS in cells in absence of CPT. AID 686978, 2013. Potency, µM (doses to about 46.2 µM), for inactives: at the highest dose activity change, negative = growth inhibition, actives largely listed as inhibitors. 420,000 compounds, 15% hits. DT40 Tdp1-/- hTDP1 cells, no CPT, ATP luminescence, 48 h; note: potency is the fitted concentration of half-maximal effect; % is set by controls: 0 for no effect and ±100 for the full control effect; nearly all actives have a fitted effect of over 55% in size
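A cellular qHTS used chicken DT40 cells lacking endogenous Tdp1 but carrying stably transfected human TDP1. Compounds were applied without camptothecin, and cell growth kinetics were judged by ATP-dependent luminescence after ≥48 hr.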
MCF10A rereplic = induces DNA re-replication in MCF 10a normal breast cells; MCF 10A DNA re-replication, Hoechst nuclear intensity, 48 h; Potency, µM (doses to about 46.1 µM), for the others: at the top dose activity, positive = re-replication, actives largely listed as activators; 350,000 compounds, 2.9% hits; note: potency is the fitted concentration of half-maximal effect; % of control where 0% means no effect; nearly all actives have a fitted effect of over 50% in size
IL1B secr inh = inhibitors of inflammasome signaling (IL-1 beta secretion). 360,000 compounds, 4.7% hits. activity change, % at 57.5 µM. THP-1 LPS/ATP IL-1B secretion, AlphaLISA, 16 h; stronger effect = lower value; in the data active = activity change below about -50%; inconclusive = mostly about -30% to -49%; note: % is set by controls: 0 for no effect and ±100 for the full control effect
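THP-1 cells pretreated 1 hr with compounds (up to 57.5 uM final), then stimulated with LPS (250 ng/mL final) plus ATP (1.25 mM final); secreted IL-1B measured by AlphaLISA after 16 hr, decreased signal indicating inhibition.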
SW480 rerep = inducers of DNA re-replication in SW480 colon cancer cells | SW480 DNA re-replication, Hoechst DNA content imaging, 48 h | Potency, µM (top dose mostly 46.1 µM), for inactives: top-dose re-replication activation, actives largely listed as activators | 340,000 compounds, 1.8% hits | AID 624297; note: potency is the fitted concentration of half-maximal effect; % of control where 0% means no effect; nearly all actives have a fitted effect of over 55% in size
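Compounds, transferred as 23 nL by pin tool, were incubated with cells for 48 hr; DNA content per nucleus was then quantified by Hoechst staining and fluorescence plate imaging.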
Chronic BCR inh = blocks chronic active B-cell receptor signaling; Potency, µM (highest dose often 46.1 µM), for inactives: at the highest dose activity change, negative = inhibition, most hits filed as inhibitors; ABC-DLBCL IkBa-CBG/CBR reporter, luminescence ratio, 4 h; 340,000 compounds, 0.05% hits; active = well fitted inhibition curve with a large enough effect in the signal ratio, with a control signal flat, not every such curve was filed as active; inconclusive = small, poorly fitted or top-dose-only effect, or effect the other way, or a change in a side signal; the % refers to the signal ratio;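 note: potency is the fitted concentration of half-maximal effect; plate controls were basal doxycycline-induced cells for no effect and cells given 10 µM MG132 for full effect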
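Cell line TMD8 (human ABC DLBCL), stably expressing tet-inducible CBG68-IkBa fusion and CBR; IMDM/0.5% FBS; cpd up to 46 uM; dox induction, 4 h, 37C/5% CO2; dual luminescence; green/red ratio; MG132 control.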
* marks the source's active call; other numbers are inactive results; ? = inconclusive; nt = no result given; [ ] = remark or other dose. Unless noted, calls come from the whole dose curve; as a rule, active = well fitted curve in the direction sought with a large enough effect; inconclusive = small, poorly fitted or top-dose-only effect, or another doubt; inactive = no such curve, though single readings can be large; an effect the other way counts as inactive or inconclusive.

SMILES	DT40 TDP1 CPT	TDP1 cell noCPT	MCF10A rereplic	IL1B secr inh	SW480 rerep	Chronic BCR inh
COC(=O)c1ccc2nc(C)cc(Nc3cccc(Cl)c3C)c2c1	12µM*	13µM*	nt	nt	nt	nt
CCC(=O)Nc1ccc2nc(C3CC3)n(Cc3ccc(C(C)(C)C)cc3)c(=O)c2c1	18µM*	15µM*	?	0	-16%	0%
COc1cc(NS(=O)(=O)c2ccc(NC(=O)c3ccc(C(C)=O)cc3)cc2)nc(OC)n1	-22%	-17%	nt	nt	nt	nt
O=C(NNc1nc(-c2ccccc2)cs1)c1ccco1	?	16µM*	3%	-14	18µM*	?
CCN(CC)S(=O)(=O)c1ccc(N2CCOCC2)c(NC(=S)NC(=O)c2ccco2)c1	10µM*	?	?	?	0%	5%
Cc1ccc(NC(=O)Cc2ccc(Cl)c(Cl)c2)cc1S(=O)(=O)N(C)C	?	23µM*	?	-24	?	?
CCc1cc(C(=O)N2CCN(C(=O)c3ccccc3)CC2)sc1C	-24%	?	-2%	-19	2%	1%
Oc1ccc(N2CCN(C(=S)NCCc3ccccc3)CC2)cc1	6.5µM*	8.2µM*	?	26	?	-3%
Cc1ccc2nc(Cl)c(C3CC(c4ccco4)=NN3C(=O)CCCC(=O)O)cc2c1 (configuration not stated)	-9%	-20%	2%	6	?	?
Cc1cc(C)cc(OCC(=O)Nc2ccc(F)cc2)c1	3%	-29%	?	-52*	14%	?
CCOC(=O)c1c(NC2=NS(=O)(=O)c3ccccc32)sc2c1CCC(C)C2 (configuration not stated)	?	?	10%	2	4%	2%
COc1cc2c(c3ccccc13)CCCC2=O	-15%	-7%	10%	-17	2%	nt
O=C(Nc1ccccc1)c1ccc2nc(-c3ccco3)c(-c3ccco3)nc2c1	21µM*	23µM*	12µM*	?	18µM*	11%
O=C(c1ccc(S(=O)(=O)N2CCCC2)cc1)N1CCCCC1	-15%	-12%	3%	-1	-56%	13%
COc1ccc(-c2ccc(CO)o2)cc1N	?	?	-24%	24	0%	16%
O=C1OC(c2ccc(O)cc2)(c2ccccc2O)c2ccccc21 (configuration not stated)	9%	-19%	10%	?	-7%	nt
CC(C)COC(=O)N1CCCC1C(=O)O (configuration not stated)	-3%	-18%	6.5µM*	0	0.73µM*	-2%
COc1cc(CC(=O)OCC(=O)N2CCCCC2)cc(OC)c1OC	10%	-4%	-11%	20	-2%	-4%
O=C(Nc1cccnc1)c1cc(-c2cc(Cl)ccc2O)n[nH]1	-25%	?	?	-20	0%	?
Cc1cc(Cl)cc(C)c1OCCNCc1ccccc1	?	21µM*	?	-96*	0%	-4%
COc1ccc(N2CC(C(=O)Nc3ccc(S(=O)(=O)Nc4nccs4)cc3)CC2=O)c(OC)c1 (configuration not stated)	16%	-17%	-3%	-7	-8%	1%
COC(=O)C[C@@H]1C=C[C@H](NC(=O)Nc2cc(F)ccc2F)[C@@H](CO)O1	-9%	-12%	nt	12	nt	nt
COC(=O)c1ccc([C@H]2Nc3ccc(S(=O)(=O)Nc4cccc(C)c4)cc3[C@H]3C=CC[C@H]32)cc1	1.8µM*	1.2µM*	nt	nt	nt	nt
Cc1cc[n+](CCC2CCCCC2)cc1	10µM*	11µM*	nt	nt	nt	nt
COc1cccc(-c2cc(C(=O)N3CCc4ccccc4C3)[nH]n2)c1	-18%	-14%	5%	22	0%	?
SMILES	DT40 TDP1 CPT	TDP1 cell noCPT	MCF10A rereplic	IL1B secr inh	SW480 rerep	Chronic BCR inh
CSc1ccc(Cl)c(C(=O)Nc2cc(S(=O)(=O)N3CCOCC3)ccc2N2CCOCC2)c1	-27%	?	-2%	-24	15%	?
COc1ccc(NS(=O)(=O)c2ccc(/C=C/C(=O)O)cc2)cc1S(=O)(=O)N1CCOCC1	9%	9%	1%	13	-6%	2%
CCc1ccc(/C=N/n2c(COc3ccccc3)n[nH]c2=S)cc1	?	-22%	22%	40	-5%	-2%
Cc1cc(/C=N/n2c(COc3ccccc3C)nc3ccccc3c2=O)c(O)c([N+](=O)[O-])c1	18µM*	13µM*	10%	326	13µM*	5%
Cc1ccc(C(=O)N2CCN(c3ccccc3Cl)CC2)cc1[N+](=O)[O-]	29µM*	?	-11%	-10	-747%[1.84 µM]	1%
CN(C)Cc1cc(C(C)(C)c2ccccc2)ccc1O	23µM*	?	4%	?	?	nt
Cc1ncoc1C(=O)N1CCCC(C(=O)c2ccc(-c3ccccc3)cc2)C1 (configuration not stated)	18µM*	23µM*	0%	0	-7%	-6%
COC(=O)c1ccc2nc(-c3ccc(Cl)cc3)c(Cc3ccc(OC)cc3C)n2c1	?	?	nt	-5	nt	nt
CC(C)N1CCN(S(=O)(=O)c2ccc3ccccc3c2)CC1	-4%	5%	-1%	-7	4%	?
